Screening data deposited in PubChem BioAssay by National Center for Advancing Translational Sciences (NCATS).
CHX counter = Cycloheximide Counterscreen for Small Molecule Inhibitors of Shiga Toxin | cell reporter, cycloheximide protein synthesis inhibition counterscreen | max response, % | actives 12% (n = 300,000) | AID 2314, 2010; in the data active means max response mostly above about 13%, no sharp cut-off; inactive means mostly below about 14%; further: read at 38.3 µM for the half of the compounds with a filed dose; 0% is about no effect
NS1 inh = qHTS Assay for Inhibitors of Influenza NS1 Protein Function | Potency, µM (highest dose often 46.1 µM), for the others: at the top dose activity, positive = more growth | actives 0.4% (n = 270,000); calls by dose curve; further: potency means the concentration at half of the fitted maximal effect; actives are rising curves; nearly all actives have a fitted effect of over 50% in size
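S. cerevisiae expressing influenza A NS1, grown in glucose, washed, then diluted 1:100 into pH 6.0 -URA galactose medium with 23 nl compound. Growth recovery read as OD600; NS1-free strain serves as control.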
Shiga toxin inh = A qHTS for Small Molecule Inhibitors of Shiga Toxin; Vero cells, Shiga toxin protein synthesis inhibition reporter; inhibition, % at 38.7 µM; actives 9.2% (n = 290,000); in the data active means inhibition mostly above about 28%, no sharp cut-off; inactive means mostly below about 43%; further: 0% is about no effect
LmPK inh = qHTS Assay for Inhibitors of Leishmania Mexicana Pyruvate Kinase (LmPK) | purified LmPK, Kinase-Glo ATP luminescence, 1 h | actives 0.37% (n = 290,000) | Potency, µM (titrated, usually from 57.5 µM), for inactives: top-dose activity change, negative = inhibition, hits mostly inhibitors; further: potency means the concentration at half of the fitted maximal effect; on the % scale 0 is the no-effect control and ±100 the full control effect
Target sequence (Q27686 whole entry, looked up): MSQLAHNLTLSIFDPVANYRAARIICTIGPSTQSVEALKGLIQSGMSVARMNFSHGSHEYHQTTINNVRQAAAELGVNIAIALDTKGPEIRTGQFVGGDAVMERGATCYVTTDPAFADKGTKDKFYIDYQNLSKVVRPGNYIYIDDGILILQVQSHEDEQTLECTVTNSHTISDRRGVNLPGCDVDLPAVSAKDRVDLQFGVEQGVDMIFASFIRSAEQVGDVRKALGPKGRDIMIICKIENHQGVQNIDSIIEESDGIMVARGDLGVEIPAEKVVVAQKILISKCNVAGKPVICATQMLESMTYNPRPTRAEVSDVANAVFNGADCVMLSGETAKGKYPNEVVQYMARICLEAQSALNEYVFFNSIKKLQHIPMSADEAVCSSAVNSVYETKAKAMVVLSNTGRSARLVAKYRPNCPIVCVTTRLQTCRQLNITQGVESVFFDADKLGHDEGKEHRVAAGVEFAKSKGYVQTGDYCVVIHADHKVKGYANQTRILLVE
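ATP generated from ADP (0.1 mM) and PEP (0.5 mM) by 0.1 nM LmPK over 1 h at room temperature (pH 7.2 imidazole buffer) was detected by coupled luciferase luminescence. Values were normalized to uninhibited and no-enzyme wells.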
Giardia FBPA inh = qHTS Assay for Inhibitors of Fructose-1,6-bisphosphate Aldolase from Giardia Lamblia; purified Giardia FBPA; Potency, µM (highest dose often 59.6 µM), inactives show top-dose activity, negative = inhibition, actives largely listed as inhibitors; A8B2U2; AID 2451, 2010; actives 0.71% (n = 290,000); further: potency means the concentration at half of the fitted maximal effect; on the % scale 0 is the no-effect control and ±100 the full control effect; nearly all actives have a fitted effect of over 55% in size
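40 nM FBPA preincubated 10 min at RT with compound (up to 57.5 uM final), then substrate plus GAPDH/TPI/NAD/arsenate coupling and diaphorase/resazurin added. Fluorescence read after 20 min at RT, 525/598 nm.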
An asterisk follows results filed as active; ? = inconclusive; / = no result shown; [ ] = dose if it differs, or a comment. Compounds with a hit are over-represented: about 14% of the library has one in this group of screens. Unless noted, the call rests on the fitted dose curve; in most records, active means well fitted curve in the direction sought with a large enough effect; inconclusive means small, poorly fitted or top-dose-only effect, or another doubt; inactive means no such curve, though single readings can be large; an effect the other way counts as inactive or inconclusive.

SMILES	CHX counter	NS1 inh	Shiga toxin inh	LmPK inh	Giardia FBPA inh
O=C(NCc1ccccc1)NC(=O)c1ccccc1F	27.5*	-7.2%	32.8*	-4.2%	-1.3%
O=C(N/N=C1\CCc2ccccc21)c1ccncc1	46.2*	-3.2%	56.0*	-16.8%	0.8%
Cc1cccc(N2C(=O)N3[C@@H]4c5ccccc5OC[C@@H]4[C@@H](c4ccccc4)[C@@]3(C)C2=O)c1	-2.1	?	-6.2	-5.3%	-2.9%
O=C(CSCc1c(Cl)cccc1Cl)NCc1ccco1	-1.3	2.5%	2.0	-0.6%	-3.5%
COC(=O)C1=C(C)N(Cc2ccccc2)C(=NCc2ccc(OC)cc2)N[C@H]1c1ccc(Br)cc1	-1.1	11.6%	2.3	-6.0%	7.4%
N/C(=N\OC(=O)CCCOc1ccccc1)c1cccc(Br)c1	-2.8	-5.3%	-0.6	-0.4%	1.0%
CCCc1ccc2oc(C(=O)NCCCN3CCOCC3)c(C)c2c1	50.3*	10.5%	67.2*	-2.1%	/
Cc1ccc2nc(NC(=O)C3CCCN(S(=O)(=O)c4cccnc4)C3)sc2c1 (stereo not drawn)	1.0	-67.1%	-24.1	6.1%	-6.6%
Cc1cc2c3c([nH]c2cc1S(=O)(=O)N1CCC2(CC1)OCCO2)CC(C)(C)CC3=O	-3.0	0.8%	-5.1	0.2%	-0.9%
CC(CN1CCCC1)OC(=O)c1ccc(Cl)cc1 (stereo not drawn)	12.5	12.5%	-5.2	-5.1%	?
NNc1nc2ccccc2nc1C(F)(F)F	-1.8	-4.8%	-5.9	8.3%	-14.2%
COc1ccc(Cl)cc1NC(=O)c1nnn(CC(=O)Nc2ccc(C)c(C)c2)c1N	-1.8	11.3%	11.1	5.6%	1.6%
CN(C)c1ccc(NC(=O)CCn2c(=S)oc3ccccc32)cc1	54.7*	/	94.9*	-4.4%	0.3%
COc1ccccc1NC(=O)c1ccc2c(c1)N(CC#N)C(=O)C(C)(C)O2	4.6	-3.0%	-3.9	-5.4%	0.1%
COC(=O)C(Cc1ccc(OC(=O)c2ccc(Cl)cc2)cc1)N1Cc2ccccc2C1=O (stereo not drawn)	44.1*	-22.0%	126.4*	0.0%	-4.5%
CC(=O)Nc1ccc(S(=O)(=O)N/N=C/c2ccc(C)s2)cc1	47.8*	12.8%	73.5*	0.0%	4.5%
O=S(=O)(c1ccccc1Br)N1CCN(c2ncccn2)CC1	6.8	-18.5%	2.6	8.7%	3.3%
O=C(CN1C(=O)C2C3CCC(C3)C2C1=O)NCc1ccco1 (stereo not drawn)	10.9	1.8%	42.8*	5.5%	3.0%
COc1ccc(NC(=O)c2ccc(NC(=O)c3cccs3)cc2)cc1	9.0	21.4%	1.4	-4.8%	0.4%
c1ccc(N2CCN(c3nc4cc5c(cc4s3)OCCO5)CC2)cc1	84.1*	2.1%	95.4*	-0.2%	-1.0%
CCOc1cc(N(CC)CC)ccc1/C=C(/C#N)c1nc2ccccc2[nH]1	27.3*	3.2%	82.2*	1.4%	-8.9%
COCCCNC(=O)CN(c1cc([N+](=O)[O-])ccc1OC)S(C)(=O)=O	-0.9	-0.4%	-11.0	1.6%	3.1%
COCC(C)n1c(SCC(=O)NC(=O)Nc2ccc3c(c2)OCCO3)nc2ccccc2c1=O (stereo not drawn)	33.4*	-31.0%	64.9*	1.1%	-8.5%
O=[N+]([O-])c1cccc(/C=C/c2ccccn2)c1	28.7*	-7.8%	53.9*	-12.8%	-11.6%
O=S(=O)(c1cccc(-c2csc(N/N=C/c3ccco3)n2)c1)N1CCOCC1	-2.0	5.0%	26.2	4.5%	-10.5%
SMILES	CHX counter	NS1 inh	Shiga toxin inh	LmPK inh	Giardia FBPA inh
NCCOB(c1ccccc1)c1ccccc1	/	/	/	/	-2.2%
COc1cc(/C=N/c2oc(-c3ccccc3)cc2C#N)ccc1O	19.3*	-10.8%	28.4	-1.0%	-4.1%
O=C(/C=C/c1cccc(Cl)c1)Nc1ncccn1	15.2	-12.0%	54.6*	-11.3%	-1.1%
COc1ccc(C2Nc3ccccc3C(=O)N2NC(C)=O)cc1OC (stereo not drawn)	12.2	/	28.0	1.9%	-2.0%
O=C(CNC(=O)[C@@H]1Cc2ccccc2CN1)Nc1ccc2c(c1)OCO2	9.2	-20.1%	26.3	1.9%	/
O=C(Nc1ccc(C(F)(F)F)cc1)c1ccccc1Br	49.4*	/	108.1*	4.6%	-7.5%
C(=N\n1cnnc1)/c1ccc(N2CCOCC2)cc1	0.8	4.8%	3.0	0.9%	0.1%
COc1cc(Br)c(CC(=O)NC2CC2)cc1OC	2.8	5.7%	5.0	3.5%	1.8%
NC(c1ccccc1)c1ccncc1 (stereo not drawn)	1.2	-10.0%	-4.8	-2.7%	?
O=C(CSc1n[nH]c(=O)n1-c1cccnc1)Nc1ccccc1Cl	1.2	-8.1%	-5.8	-3.7%	/
CC(CN1CCN(C)CC1)OC(=O)c1cccc(Cl)c1 (stereo not drawn)	17.4*	?	52.2*	0.3%	-12.1%
CCN(CC)S(=O)(=O)c1ccc(/C=C/C(=O)Nc2ccc(F)cc2F)cc1	31.6*	-8.4%	63.7*	5.3%	-0.7%
COC(=O)c1ccc2[nH]c3c(c2c1)CC(C)CC3 (stereo not drawn)	35.5*	-4.5%	58.7*	1.1%	-4.5%
CCc1nc(-c2ccccc2)c2ccccn12	12.7	/	20.2	13.7%[11.5 µM]	4.46µM*
CC(=O)c1ccc(NC(=O)c2ccc([N+](=O)[O-])o2)cc1	33.7*	-117.1%	97.9*	-10.0%	-10.8%
CCOc1ccc(NC(=O)c2nnn(CC(=O)Nc3ccccc3OC)c2N)cc1	19.0*	-0.5%	30.8	2.7%	1.2%
Cc1cccc(-n2c(-c3csc4ccccc34)n[nH]c2=S)c1	1.0	8.8%	9.6	?	-0.1%
